TDP1 inh: inhibitors of human tyrosyl-DNA phosphodiesterase TDP1; recombinant TDP1, AlphaScreen DNA substrate cleavage; Potency, µM (highest dose often 130 µM), without a hit: at the top dose activity change, negative = inhibition, usual class: inhibitors; 0.28% of 350,000 active; note: potency is the fitted concentration of half-maximal effect; nearly all actives have a fitted effect of over 40% in size
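AlphaScreen read-out: signal falls as enzyme removes the 3' tyrosine-FITC from a 5'-biotinylated DNA oligo (15 nM, 5 min, RT). Enzyme was E. coli-made recombinant Tdp1 at 1 nM, exposed to compound for 15 min beforehand; beads 10 ug/ml, 10 min.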
Tb PGK inh: inhibitors of T. brucei phosphoglycerate kinase. P07378. PGK/GAPDH coupled, Kinase-Glo luminescence, 60 min. Potency, µM (highest dose often 57.5 µM), for the others: at the top dose activity change, negative = inhibition, actives largely listed as inhibitors. 0.043% of 380,000 active. AID 602233; note: potency is the fitted concentration of half-maximal effect; nearly all actives have a fitted effect of over 60% in size
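Luminescent ATP detection (Kinase-Glo Plus) follows a 60-minute room-temperature incubation, with wells lacking PGK as controls. Buffer: 100 mM TEA (pH 7.6), 5 mM MgCl2, 0.01% Tween-20. Coupling enzyme GAPDH (100 nM final) supplies unstable 1,3-BPG in-well.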
Tb PFK block: T. brucei PFK enzyme inhibition. O15648. 0.17% of 330,000 active. Potency, µM (top dose mostly 57.5 µM), without a hit: at the top dose activity, negative = inhibition, usual class: inhibitors. T. brucei PFK, ADP-Glo luminescence. AID 485367;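 note: potency is the fitted concentration of half-maximal effect; 0% = uninhibited 1x PFK enzyme wells and -100% = no-enzyme wells; nearly all actives have a fitted effect of over 60% in size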
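PFK 1.25 nM, F6P 0.5 mM, ATP 0.1 mM, 0.1 M TEA pH 8.0, 5 mM MgCl2, 0.01% Tween20, 0.1% BSA; 45 min RT. ADP-Glo readout. qHTS titration up to 57 uM; curves fitted, compounds curve-classed.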
FEN1 inhibitor: inhibitors of human flap endonuclease 1 | Recombinant FEN1 flap cleavage, fluorescence, 15 min | AID 588795 | 0.35% of 390,000 active | Potency, µM (top dose mostly 114 µM), without a hit: top-dose activity change, negative = inhibition, usual class: inhibitors | P39748; note: potency is the fitted concentration of half-maximal effect; nearly all actives have a fitted effect of over 65% in size
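Concentration–response screening of FEN1 (10 nM): 15 min compound preincubation at room temperature, reaction started with 50 nM substrate and read at 0 and 15 min. Corrected, normalized data were fitted by a four-parameter Hill equation.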
PI5P4K alpha inh: PI5P4K alpha (human) kinase inhibition; PI5P4Kalpha enzyme, ADP-Glo luminescence, 60 min; hits give low values; max response, %; 1.2% of 330,000 active; active = max response of -50% or lower; inconclusive = between -30% and -50%; inactive = -30% or higher; note: value at the top dose of about 77 µM
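qHTS, 1536-well: enzyme/substrate mix, compound by pin tool, 5 microM ATP final; RT 60 min; ADP-Glo reagents 1 (45 min) then 2 (30 min); luminescence.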
WRN helicase inh: WRN helicase (human) inhibition; WRN helicase unwinding, fluorescent forked duplex, kinetic; Q14191; AID 651768; Potency, µM (titrated, usually from 114 µM), for inactives: top-dose activity change, negative = inhibition, actives largely listed as inhibitors; 0.46% of 360,000 active; note: potency is the fitted concentration of half-maximal effect; nearly all actives have a fitted effect of over 55% in size
Target sequence (Q14191 whole entry, looked up): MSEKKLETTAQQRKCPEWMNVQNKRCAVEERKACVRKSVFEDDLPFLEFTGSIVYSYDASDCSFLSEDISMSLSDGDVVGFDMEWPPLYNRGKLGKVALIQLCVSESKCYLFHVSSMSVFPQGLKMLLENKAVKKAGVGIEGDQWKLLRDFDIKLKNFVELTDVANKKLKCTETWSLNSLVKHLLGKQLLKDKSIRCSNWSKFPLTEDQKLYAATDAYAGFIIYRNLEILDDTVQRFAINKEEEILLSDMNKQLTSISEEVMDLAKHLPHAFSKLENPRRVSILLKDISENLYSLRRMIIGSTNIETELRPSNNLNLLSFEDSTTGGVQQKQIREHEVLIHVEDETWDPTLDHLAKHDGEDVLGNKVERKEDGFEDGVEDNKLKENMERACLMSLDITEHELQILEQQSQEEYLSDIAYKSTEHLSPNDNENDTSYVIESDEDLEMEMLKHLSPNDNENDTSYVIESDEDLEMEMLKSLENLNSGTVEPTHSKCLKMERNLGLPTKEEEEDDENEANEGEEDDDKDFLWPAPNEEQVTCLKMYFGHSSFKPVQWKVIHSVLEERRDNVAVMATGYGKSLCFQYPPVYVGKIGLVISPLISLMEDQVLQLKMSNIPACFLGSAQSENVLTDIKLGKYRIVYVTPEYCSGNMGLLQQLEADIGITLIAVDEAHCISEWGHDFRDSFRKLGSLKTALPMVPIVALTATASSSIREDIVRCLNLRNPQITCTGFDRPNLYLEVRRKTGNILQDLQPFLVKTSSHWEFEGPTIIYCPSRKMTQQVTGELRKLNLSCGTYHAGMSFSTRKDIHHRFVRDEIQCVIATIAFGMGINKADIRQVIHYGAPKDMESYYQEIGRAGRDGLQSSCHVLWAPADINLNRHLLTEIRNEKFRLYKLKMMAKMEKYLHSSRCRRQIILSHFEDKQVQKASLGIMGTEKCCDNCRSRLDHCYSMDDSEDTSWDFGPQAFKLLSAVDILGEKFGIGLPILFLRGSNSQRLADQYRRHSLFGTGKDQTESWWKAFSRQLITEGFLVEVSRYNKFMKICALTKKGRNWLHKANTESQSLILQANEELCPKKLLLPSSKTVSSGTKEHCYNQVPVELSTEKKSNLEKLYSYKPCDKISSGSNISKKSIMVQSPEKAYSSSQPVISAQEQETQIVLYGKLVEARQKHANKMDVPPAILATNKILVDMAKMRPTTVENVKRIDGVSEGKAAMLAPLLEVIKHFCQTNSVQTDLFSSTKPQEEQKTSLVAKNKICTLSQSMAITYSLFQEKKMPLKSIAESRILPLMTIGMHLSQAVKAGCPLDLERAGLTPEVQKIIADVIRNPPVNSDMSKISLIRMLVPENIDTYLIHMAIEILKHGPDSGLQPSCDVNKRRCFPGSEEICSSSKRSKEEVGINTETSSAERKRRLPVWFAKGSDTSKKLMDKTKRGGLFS
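Kinetic fluorescence helicase assay: unwinding of a quenched forked DNA duplex (100 nM final) with 2 mM ATP final raises red fluorescence (525/598 nm). Compounds sat 15 min at room temperature with 20 nM WRN beforehand.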
ADP-Glo interf: interferes with ADP-Glo detection without enzyme present | shares compounds with PI5P4K alpha inh | ADP-Glo detection counter-screen, luciferase luminescence, no enzyme | Potency, µM (series often up to 76.9 µM), without a hit: at the highest dose activity change, negative = inhibition, actives largely listed as inhibitors | 1,100 tested, under 10 active
* = called active by the depositor; i = inactive; ? = inconclusive; nt = not tested or not shown; [ ] = remark or other dose. Hits are enriched below; roughly 1.5% of the tested compounds scored in any of these assays. Unless noted, calls come from the whole dose curve; as a rule, active = well fitted curve in the direction sought with a large enough effect; inconclusive = small, poorly fitted or top-dose-only effect, or another doubt; inactive = no such curve, though single readings can be large; an effect the other way counts as inactive or inconclusive. Unless noted, % is set by controls: 0 for no effect and ±100 for the full control effect.

SMILES | TDP1 inh | Tb PGK inh | Tb PFK block | FEN1 inhibitor | PI5P4K alpha inh | WRN helicase inh | ADP-Glo interf
Cc1ccc(-c2cc3c(n2-c2ccc(C(=O)O)cc2)CCCC3=O)cc1 | 6% | -5% | 0% | 4% | -78* | -20% | -6%
CC1CCc2c(sc3ncnc(NS(=O)(=O)c4cccs4)c23)C1 (centres undefined) | 6% | i | 3% | -4% | -55* | 5% | 2%
Cc1csc(NC(=O)CSc2sc3c(O)cc(=O)[nH]c3c2C#N)n1 | -13% | -18% | 1% | 50µM* | -81* | 40µM* | 5%
COc1cccc(C(=O)NCCCNC(=O)c2cccc(OC)c2)c1 | nt | -4% | 7% | -2% | -4 | 1% | nt
Cc1cccc(C(=O)Oc2csc(=S)n2C(=O)c2cccc(C)c2)c1 | 2% | -9% | 2% | -17% | nt | -16% | nt
COCCSc1nnc(NC(=O)C2CC(=O)N(C3CCCC3)C2)s1 (centres undefined) | -2% | i | 5% | -9% | 3 | 4% | nt
COc1ccc(C2=CC3=C(Br)C(=O)C(C)(OC(=O)c4cccs4)C(=O)C3=CO2)cc1 (centres undefined) | 2% | -29% | nt | ? | -70* | ? | 3%
Clc1ccc2nc(-c3ccco3)c(Cc3ccsc3)n2c1 | nt | nt | nt | nt | -66* | -19% | -2%
CCCN1CNc2c(c(=O)[nH]c(=S)n2CCc2ccc(OC)cc2OC)C1 | 0% | nt | nt | -6% | nt | nt | nt
O=C(COC(=O)CCc1nc2ccccc2c(=O)[nH]1)Nc1ccc(Cl)cn1 | -1% | 2% | 0% | 1% | -55* | -1% | 1%
COc1cccc2cc(C(C)N(CCCN3CCOCC3)C(=O)Nc3ccccc3)oc12 (centres undefined) | 5% | 4% | 1% | -9% | -2 | 2% | 0%
COC(=O)c1nc(N2CCN(S(=O)(=O)c3ccc(C)cc3)CC2)c2ccccc2n1 | 2% | nt | nt | 16% | nt | nt | nt
CC(C)(C)OC(=O)CN1C(=O)S/C(=C\c2ccc(-c3cccc(C(=O)O)c3)o2)C1=O | nt | nt | 2% | nt | nt | nt | nt
COc1cccc(CNS(=O)(=O)c2ccccc2Br)c1OC | nt | 9% | nt | 4% | -60* | 3% | 1%
O=C(CSCCO)Nc1cccc(C(F)(F)F)c1 | 2% | -8% | ? | -6% | nt | 7% | nt
O=C(c1ccccc1)N1CCN(c2nc(-c3cccs3)nc3ccccc23)CC1 | 3% | nt | nt | nt | nt | nt | nt
O=C1C(=Cc2ccco2)CCCC1=Cc1ccco1 | nt | ? | nt | ? | -28 | ? | nt
O=C1C(=Cc2cccn2-c2ccccc2)C(=O)c2ccccc21 | 4% | 0% | 0% | -1% | 2 | -20%[57.1 µM] | nt
CN(CC(=O)O)c1ccc(/C=C/c2ccnc3ccccc23)cc1 | nt | nt | nt | -1% | nt | nt | nt
COc1c([N+](=O)[O-])ccc(N)c1N | nt | nt | nt | 14% | nt | nt | nt
Cc1sc2ncnc(NC(C)C(=O)O)c2c1C (centres undefined) | 0% | i | 5% | 47% | nt | -2% | -5%
O=c1[nH]c(N2CCOCC2)cc2ccccc12 | nt | i | nt | 16% | -3 | 14% | -5%
CCOC(=O)c1c(NC(=O)COC(=O)CCCOc2ccc(OC)cc2)sc(C(=O)NC)c1C | 1% | i | -3% | -12% | 8 | -2% | nt
CC(=O)c1ccc(OCc2c(-c3ccccc3)nnn2CC(=O)NS(=O)(=O)c2ccccc2C)cc1 | nt | nt | nt | nt | -51* | -6% | -4%
Cc1ccnc(NC(=O)c2ccc(Cl)c(S(=O)(=O)N3CCCC3)c2)c1 | nt | -9% | 1% | 3% | -3 | -6% | nt
SMILES | TDP1 inh | Tb PGK inh | Tb PFK block | FEN1 inhibitor | PI5P4K alpha inh | WRN helicase inh | ADP-Glo interf
CCOC(=O)CC(=O)CSc1nc2ccccc2c(=O)n1-c1ccc(C(=O)NCCOC)cc1 | 8% | -1% | 1% | -6% | nt | -11% | nt
NC(=O)c1ccsc1NC(=O)COC(=O)c1cnccn1 | -5% | -4% | 0% | -12% | -63* | ? | -3%
Cc1cccc(-n2c3nc(=O)[nH]c(=O)c-3cc3cc([N+](=O)[O-])ccc32)c1 | 3% | -12% | -11% | ? | 11 | -35% | nt
CC(C)(C)c1ccc(NC(=O)C2=CC=CN3CCS(=O)(=O)N=C23)cc1 | -2%[56.1 µM] | -8% | 1% | 13% | 4 | -10% | 3%
COc1cccc(NC(=S)NCCC(c2ccccc2)c2ccccc2)c1 | 6% | i | -3% | 11% | 9 | -9% | nt
COc1ccc(N2CC(C(=O)Nc3nc4ccc(S(C)(=O)=O)cc4s3)CC2=O)cc1 (centres undefined) | nt | -2% | 0% | 0% | -53* | -12% | 1%
O=C1COc2ccc(S(=O)(=O)NCCc3ccccc3)cc2N1 | -10% | -5% | 10% | -5% | -51* | -4% | 2%
O=C(c1ccco1)N(CCC(c1ccccc1)c1ccco1)Cc1ccccc1 (centres undefined) | 1% | -8% | -29% | -12% | -60* | ? | 2%
NS(=O)(=O)c1ccc2c(c1)C1C=CCC1C(C1CC=CCC1)N2 (centres undefined) | 2% | -4% | -6% | -5% | -80* | ? | -13%
Cc1ccc(CNc2nc(N)c([N+](=O)[O-])c(NCCO)n2)cc1 | -1% | -6% | 0% | -1% | ? | 7% | nt
Cn1c(SCC(=O)Nc2ccc3nc(SCC(=O)N4CCCC4)sc3c2)nnc1-c1ccccc1 | 50µM* | -26% | -18% | -24% | -64* | ? | -7%
Cc1c(C(=O)N2CCN(C(=O)c3ccccc3)CC2)oc2ccc(F)cc12 | -16% | i | 0% | -12% | -54* | -18% | 3%
COC(=O)c1ccccc1NC(=O)CN1CCC(n2nnc3cc(C(F)(F)F)ccc32)CC1 | 8% | -2% | -2% | 8% | ? | -28% | 4%
O=C(Oc1cccc2c(O)cccc12)c1ccco1 | nt | -6% | nt | -12% | -54* | 2% | 0%
CC(=O)Nc1ccn(C2CC3OCC(NC(=O)C4CCCN4C(=O)OC(C)(C)C)C3O2)c(=O)n1 (centres undefined) | 8% | nt | nt | 16% | nt | nt | nt
CCN(CC)C(=O)c1[nH]cnc1C(=O)Nc1ccc(OC)cc1 | 6% | -7% | -3% | 0% | 0 | -2% | -8%
